Laboratory results reported in PubChem BioAssay AID1159580 (chemical genetic matrix, 2015).
Values joined by “and” are separate entries in the source; they are usually repeats but may differ in a detail not shown here. Equal values may be shown once. Hit rate of the full screen: of about 5,500 compounds, about 2,000 (36%) were called active. Not shown: some 18% with an inconclusive outcome. Cut-off read from the data, not from the text of the source: active = normalized growth mostly below about 0.91 (no sharp cut-off); inconclusive = no clear call, values can overlap the other calls; inactive = mostly above about 0.92. The list shows a part of the results.

Experiment: chemical genetic growth profiling, strain panel (AID 1159580);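 note: tested at 20 µM; growth read once vehicle control cultures reached saturation at 30 °C; 1 = growth at the plate median or of vehicle wells; lower values mean less growth of the strain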
Conditions: S. cerevisiae deletion strains, growth OD

Measured: normalized growth

COC(=O)C(C)c1ccc(C(=O)c2cccs2)cc1 (stereo unspecified)
active: locus YDR318W, strain mcm21, stronger effect = lower value 0.907 | locus YGL086W, strain mad1, stronger effect = lower value 0.92
inactive: locus YAL013W, strain DEP1, stronger effect = lower value 0.998 | locus YAL021C, strain ccr4, stronger effect = lower value 1.01 | locus YAL026C, strain drs2, stronger effect = lower value 0.988 | locus YAL030W, strain snc1, stronger effect = lower value 1.01 | locus YBL061C, strain skt5, stronger effect = lower value 1.01 | locus YBR009C, strain hhf1, stronger effect = lower value 1 | locus YBR021W, strain FUR4, stronger effect = lower value 0.971 | locus YBR023C, strain chs3, stronger effect = lower value 1.01 | locus YBR171W, strain sec66, stronger effect = lower value 1.01 | locus YBR229C, strain ROT2, stronger effect = lower value 0.998 | locus YBR231C, strain swc5, stronger effect = lower value 1.02 | locus YBR279W, strain paf1, stronger effect = lower value 1 | locus YCL011C, strain gbp2, stronger effect = lower value 1 | locus YCL016C, strain dcc1, stronger effect = lower value 1 | locus YCL029C, strain bik1, stronger effect = lower value 0.96 | locus YCL061C, strain MRC1, stronger effect = lower value 1.01 | locus YCL069W, strain vba3, stronger effect = lower value 1.01 | locus YCR088W, strain abp1, stronger effect = lower value 1 | locus YDL005C, strain med2, stronger effect = lower value 1.01 | locus YDL035C, strain GPR1, stronger effect = lower value 0.957 | locus YDL040C, strain nat1, stronger effect = lower value 1.01 | locus YDL074C, strain BRE1, stronger effect = lower value 0.981 | locus YDL101C, strain DUN1, stronger effect = lower value 1.01 | locus YDL134C, strain PPH21, stronger effect = lower value 0.996 | locus YDL185W, strain tfp1, stronger effect = lower value 0.939 | locus YDL192W, strain arf1, stronger effect = lower value 0.951 | locus YDR001C, strain nth1, stronger effect = lower value 1.02 | locus YDR069C, strain doa4, stronger effect = lower value 1.02 | locus YDR101C, strain arx1, stronger effect = lower value 0.975 | locus YDR137W, strain rgp1, stronger effect = lower value 1 | locus YDR150W, strain NUM1, stronger effect = lower value 0.985 | locus YDR159W, strain sac3, stronger effect = lower value 1.02 | locus YDR162C, strain NBP2, stronger effect = lower value 0.998 | locus YDR195W, strain ref2 0.993 | locus YDR297W, strain sur2, stronger effect = lower value 1.01 | locus YDR334W, strain swr1, stronger effect = lower value 1.01 | locus YDR335W, strain msn5, stronger effect = lower value 0.997 | locus YDR388W, stronger effect = lower value 0.973 | locus YDR392W, strain spt3, stronger effect = lower value 0.999 | locus YDR502C, strain sam2, stronger effect = lower value 0.959 | locus YEL003W, strain gim4, stronger effect = lower value 1.01 | locus YEL037C, strain rad23, stronger effect = lower value 1 | locus YEL061C, strain CIN8 (second series), stronger effect = lower value 1.01 | locus YEL061C, strain CIN8, stronger effect = lower value 0.991 | locus YER015W, strain faa2, stronger effect = lower value 1.01 | locus YER016W, strain bim1, stronger effect = lower value 1 | locus YER110C, stronger effect = lower value 0.955 | locus YER111C, strain swi4, stronger effect = lower value 1.01 | locus YER155C, strain BEM2 (second series), stronger effect = lower value 1.01 | locus YER155C, strain BEM2, stronger effect = lower value 0.997 | locus YER167W, strain BCK2, stronger effect = lower value 0.956 | locus YFR010W, strain ubp6, stronger effect = lower value 1.01 | locus YGL078C, strain dbp3, stronger effect = lower value 0.968 | locus YGL167C, strain pmr1, stronger effect = lower value 1.01 | locus YGL173C, strain kem1, stronger effect = lower value 1.02 | locus YGL227W, strain vid30, stronger effect = lower value 1.01 | locus YGL240W, strain doc1, stronger effect = lower value 1 | locus YGL248W, strain PDE1, stronger effect = lower value 0.998 | locus YGL253W, strain hxk2, stronger effect = lower value 1 | locus YGR078C, strain PAC10, stronger effect = lower value 0.995 | locus YGR135W, strain pre9, stronger effect = lower value 0.946 | locus YGR229C, strain SMI1, stronger effect = lower value 0.96 | locus YGR252W, strain gcn5, stronger effect = lower value 0.934 | locus YHR013C, strain ard1, stronger effect = lower value 1.01 | locus YHR027C, strain rpn1, stronger effect = lower value 1.01 | locus YHR030C, strain SLT2, stronger effect = lower value 0.991 and 0.936 | locus YHR079C, strain IRE1 (second series), stronger effect = lower value 0.968 | locus YHR079C, strain IRE1, stronger effect = lower value 0.949 | locus YHR094C, strain hxt1, stronger effect = lower value 0.947 | locus YHR129C, strain ARP1, stronger effect = lower value 0.999 | locus YHR142W, strain chs7, stronger effect = lower value 0.991 | locus YHR200W, strain rpn10, stronger effect = lower value 0.954 | locus YIL066C, strain RNR3, stronger effect = lower value 0.977 | locus YIL073C, strain SPO22, stronger effect = lower value 0.851 | locus YIR030C, strain dcg1, stronger effect = lower value 0.957 | locus YJL092W, strain hpr5, stronger effect = lower value 1 | locus YJL095W, strain BCK1 (second series), stronger effect = lower value 1.01 | locus YJL095W, strain BCK1, stronger effect = lower value 1.01 and 0.972 | locus YJL115W, strain asf1, stronger effect = lower value 1.03 | locus YJL129C, strain trk1, stronger effect = lower value 1.04 | locus YJL134W, strain LCB3, stronger effect = lower value 0.991 | locus YJL154C, strain vps35, stronger effect = lower value 1 | locus YJL164C, strain tpk1, stronger effect = lower value 0.998 | locus YJL166W, strain qcr8, stronger effect = lower value 1 | locus YJL168C, strain set2, stronger effect = lower value 0.973 | locus YJL187C, strain SWE1 (second series), stronger effect = lower value 1 | locus YJL187C, strain SWE1, stronger effect = lower value 1.01 | locus YJR043C, strain POL32, stronger effect = lower value 0.972 | locus YJR066W, strain TOR1, stronger effect = lower value 0.982
